# Data: PubChem BioAssay (Tox21)
# Records with an inconclusive call do not appear. Where a call stands in place of a potency, no number is given. Unmarked numbers belong to inactive results. Calls of active or inactive are those of the source. The call rests on the fitted dose curve; in most records, active means well fitted cell-killing curve with a large enough effect in the repeat runs; inconclusive means weak or mixed curves, or effect the other way; inactive means flat fitted curve, though single readings scatter.
# Assays:
# [1] = cAMP Responsive Elements (CRE) small molecule antagonists, cell-based qHTS assay: qHTS cell viability counter screen (AID 2060913); further: nearly all actives have a fitted effect of over 40% in size; further: potency means the concentration at half of the fitted maximal effect
# Method in brief: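 Viability of NKH477-stimulated (0.25 uM final) CRE-bla HEK293T cells is measured by CellTiter-Glo luminescence following 3 hrs compound exposure at 37 C.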
# [2] = cAMP Responsive Elements (CRE) small molecule agonists, cell-based qHTS assay: qHTS cell viability counter screen (AID 2060914);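 further: viability read after 3 h of compound exposure; nearly all actives have a fitted effect of over 50% in size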
# Method in brief: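 Cytotoxicity counter screen multiplexed with the CRE-bla reporter assay in HEK 293T cells: 3 h compound exposure at 37 °C, followed by CellTiter-Glo luminescence measured in the same wells.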
SMILES,Potency [1],Potency [2],"viability change, negative = cytotoxic [1]","activity change, negative = cytotoxicity [2]"
NC(N)=S,inactive,inactive,,
CC1=CCC(C(C)C)C=C1 (stereo not given),inactive,inactive,,
CC(C)OC(C)C,inactive,inactive,,
Clc1cc(Cl)nc(Cl)n1,inactive,inactive,,
Cc1ccc2ccccc2n1,inactive,inactive,,
CCC(C)(C)OC,inactive,inactive,,
CC(C)c1ccc(S(=O)(=O)O)cc1,inactive,inactive,,
COC1=CC(=O)C[C@@H](C)[C@]12Oc1c(Cl)c(OC)cc(OC)c1C2=O,inactive,inactive,,
Cc1nc2ccccn2c(=O)c1CCN1CCC(C(=O)c2ccc(F)cc2)CC1,inactive,inactive,,
CCCCCCCCCCCCOC(C)=O,inactive,inactive,,
CCCOc1sc(C(=O)N2CCC(c3cc(CN)ccc3F)CC2)c(C)c1Br,56 µM (active),inactive,,
O=C(N/N=C/c1ccccc1O)c1ccncc1,inactive,inactive,,
Cc1c(Cl)cccc1Nc1ccccc1C(=O)O,inactive,inactive,,
SC1CCCC1,inactive,inactive,,
O=C(CC(=O)C(F)(F)F)c1ccccc1,inactive,inactive,,
NC1[C@H]2CN(c3nc4c(cc3F)c(=O)c(C(=O)O)cn4-c3ccc(F)cc3F)C[C@@H]12 (stereo not given in full),inactive,inactive,,
CC1(C)CC(N)CC(C)(C)N1,inactive,inactive,,
CN(C)CCCN(C)CCCN(C)C,inactive,inactive,,
CC1CN(c2ccccc2)NC1=O (stereo not given),inactive,inactive,,
Nc1ccc(O)cc1,inactive,inactive,,

SMILES,Potency [1],Potency [2],"viability change, negative = cytotoxic [1]","activity change, negative = cytotoxicity [2]"
CC(=O)C1CCCCC1=O (stereo not given),inactive,inactive,,
O=[N+]([O-])c1cccc(S(=O)(=O)NCCNS(=O)(=O)c2cccc([N+](=O)[O-])c2)c1,inactive,inactive,,
CC(C)(C)c1ccc(OC(=O)c2ccccc2O)cc1,inactive,inactive,,
CCOC(=O)C(F)(F)F,inactive,inactive,,
CCC(=O)OC(=O)CC,inactive,inactive,,
O=P(O)(O)Oc1ccccc1,inactive,inactive,,
COc1cc2c3cc1Oc1cc(ccc1O)C[C@@H]1c4c(cc(OC)c(O)c4Oc4ccc(cc4)C[C@@H]3N(C)CC2)CC[N+]1(C)C,inactive,inactive,,
CCCCCN(CCCOC)C(=O)C(CCC(=O)O)NC(=O)c1ccc(Cl)c(Cl)c1 (stereo not given),inactive,inactive,,
C=CCCCCCCCCCCCCCC,,,-1.45% [at 18.9 µM],-8.5% [at 18.9 µM]
Nc1ccc(-c2ccc(F)cc2)cc1,inactive,inactive,,
CCN(CCCCOC(=O)c1ccc(OC)c(OC)c1)C(C)Cc1ccc(OC)cc1 (stereo not given),inactive,inactive,,
Cc1c(OCC(F)(F)F)ccnc1CS(=O)c1nc2ccccc2[nH]1 (stereo not given),inactive,inactive,,
CC(C)NCC(O)c1cc(O)cc(O)c1 (stereo not given),inactive,inactive,,
CCCCCC=O,inactive,inactive,,
Clc1cc(Cl)c(Cl)c(Cl)c1Cl,inactive,inactive,,
CNC(=O)c1ccccc1,inactive,inactive,,
O=C(O[C@@H](C(=O)O)[C@@H](OC(=O)c1ccccc1)C(=O)O)c1ccccc1,inactive,inactive,,
CCO[Si](CCC1CCC2OC2C1)(OCC)OCC (stereo not given),inactive,inactive,,
CCN(Cc1ccccc1)c1ccccc1,inactive,inactive,,
Cc1cc(O)c(C(C)C)cc1Cl,inactive,inactive,,

SMILES,Potency [1],Potency [2],"viability change, negative = cytotoxic [1]","activity change, negative = cytotoxicity [2]"
C1CCCCC1,inactive,inactive,,
CCCCN1C[C@H](O)[C@@H](O)[C@H](O)[C@H]1CO,inactive,inactive,,
CNc1ccc([N+](=O)[O-])cc1,inactive,inactive,,
CC(C)(C)c1cccc(C(C)(C)C)c1O,inactive,inactive,,
Nc1ccn([C@@H]2O[C@H](CO)[C@@H](O)[C@@H]2O)c(=O)n1,inactive,inactive,,
CCCCCCCCCCCCSC#N,inactive,inactive,,
CCOC(=O)[C@H](CCc1ccccc1)N[C@@H](C)C(=O)N1Cc2ccccc2C[C@H]1C(=O)O,inactive,inactive,,
CC(=O)N[C@@H](CCC(=O)O)C(=O)O,inactive,inactive,,
CCNc1nc(N)nc(Cl)n1,inactive,inactive,,
Nc1ccc(/C=C/c2ccc(N)cc2S(=O)(=O)O)c(S(=O)(=O)O)c1,,,3.88% [at 0.349 µM],6.77% [at 0.349 µM]
CCC(C)c1cc([N+](=O)[O-])cc([N+](=O)[O-])c1OC(=O)OC(C)C (stereo not given),inactive,inactive,,
CCCCCc1ccc(Cl)cc1,inactive,inactive,,
CC1=CC(=O)/C(=C(/C)O)C(=O)O1,inactive,inactive,,
COc1cc2c(cc1OC)C(=O)CC2,inactive,inactive,,
C=CCc1ccc(OC)c(OC)c1,inactive,inactive,,
Cn1cc(C(=O)[C@@H]2CCc3nc[nH]c3C2)c2ccccc21,inactive,inactive,,
CCCc1cc(C(N)=S)ccn1,inactive,inactive,,
CCN(CC)CCc1nc(-c2ccccc2)no1,inactive,inactive,,
C=C[Si](OC)(OC)OC,inactive,inactive,,
C[N+](C)(C)CCCCCC[N+](C)(C)C,inactive,inactive,,
